The whole screen tested about 2,300 compounds, of which about 1,200 (52%) were called active. Not shown: some 34% with an inconclusive outcome. Calls come from the whole dose curve; as a rule, active = well fitted inhibition curve with a large enough effect; inconclusive = small, poorly fitted or top-dose-only effect, or effect the other way; inactive = no such curve, though single readings can be large or run the other way. The set was probably picked from earlier hits. Some of the results follow.
experiment: Confirmation screen for delayed death inhibitors of the malarial parasite plastid, 48 hour incubation; note: nearly all actives have a fitted effect of over 65% in size; conditions: P. falciparum-infected erythrocytes, luciferase growth; series mostly up to 28.7 µM
In short: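 Single-generation (48 h, 37 C) exposure of integrated firefly luciferase-reporter P. falciparum in red cells, 0.1% parasitemia at 2% hematocrit, Albumax-supplemented RPMI. Falling luciferase signal marks parasite growth inhibition.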
Potency is the fitted concentration of half-maximal effect.

Row | Structure (SMILES) | Potency
1 | CC(C)c1cc(NC(=O)CCl)on1 | 10 µM (active)
2 | COc1ccc(NS(=O)(=O)c2cc(OCC(N)=O)c(C)cc2Cl)cc1 | 7.08 µM (active)
3 | COc1ccc(-c2cc(C(=O)N/N=C/c3sccc3C)c3ccccc3n2)c(OC)c1 | 12.6 µM (active)
4 | Cc1ccc(S(=O)(=O)N2CCN(c3ccc(C(=O)N4CCOCC4)cc3[N+](=O)[O-])CC2)cc1 | 7.08 µM (active)
5 | O=C1c2cc([N+](=O)[O-])cc3cc([N+](=O)[O-])cc(c23)C(=O)N1c1ccccn1 | 14.1 µM (active)
6 | O=C(NCc1ccc2[nH]c3c(c2c1)CCCC3)c1ccc(S(=O)(=O)N2CCCC2)cc1 | 15.8 µM (active)
7 | C=C[C@]1(C)C[C@@H](OC(=O)CSCCN(CC)CC)[C@]2(C)C(C)CC[C@]3(CCC(=O)[C@H]32)[C@@H](C)[C@@H]1O (stereo partly specified) | 14.1 µM (active)
8 | CC1CCCN(c2ccc(F)cc2N)C1 (stereo unspecified) | 14.1 µM (active)
9 | Cc1ccccc1-c1nnc(NC(=O)c2ccc(N3C(=O)CCC3=O)cc2)s1 | 14.1 µM (active)
10 | CCN(CC)C(=O)N1c2ccccc2C=Cc2ccccc21 | 15.8 µM (active)
11 | C#CCn1c(S(=O)(=O)Cc2ccc(F)cc2)nc(-c2ccccc2)c1-c1ccccc1 | 14.1 µM (active)
12 | CSC1=NC(C)(C)C=C(/C=C/c2ccc(Cl)cc2Cl)N1 | 1.78 µM (active)
13 | O=C(O)c1nn(CCOc2ccc(Cl)cc2Cl)c(=O)c2ccccc12 | inactive
14 | COc1ccc(CN(CCC(c2ccccc2)c2ccco2)C(=O)c2ccco2)cc1 (stereo unspecified) | 10 µM (active)
15 | Cc1occc1C(=O)NC1CCCN(Cc2ccc(CC(C)C)cc2)C1 (stereo unspecified) | 14.1 µM (active)
16 | CCOC(=O)c1c(C)sc2c1N(C(=O)CCl)c1cc(Cl)ccc1S2 | 3.98 µM (active)
17 | CCCC1O[C@@H]2CC3C4CCC5=CC(=O)C=C[C@]5(C)C4C(OC(C)=O)C[C@]3(C)[C@]2(C(=O)COC(C)=O)O1 (stereo partly specified) | 7.08 µM (active)
18 | COc1ccc(-c2nnc3ccc(SCC(=O)Nc4nc5ccc(C)cc5s4)nn23)cc1OC | 1.26 µM (active)
19 | Cc1cccc(NC(=O)[C@H](Cc2c[nH]c3ccccc23)NC(=O)[C@@H]2Cc3ccccc3CN2)c1 | 10 µM (active)
20 | CSC1=NC(C)(C)C=C(/C=C/c2ccc(Cl)cc2)N1 | 10 µM (active)
21 | CC1=NNC(=O)/C1=C\c1cn(-c2ccccc2)nc1-c1cccs1 | 8.91 µM (active)
22 | O=Cc1s/c(=N\S(=O)(=O)c2ccccc2)n(CCCCl)c1Cl | inactive

Row | Structure (SMILES) | Potency
23 | COc1ccc(CNC(=O)C[C@H]2C(=O)N(C3CCCCC3)C[C@@H]2Cc2ccccc2)cc1 | 11.2 µM (active)
24 | Cc1onc(-c2c(Cl)cccc2Cl)c1C(=O)Nc1nc(C(C)(C)C)cs1 | 11.2 µM (active)
25 | Cc1c(OC(C)C(=O)NCc2cccnc2)ccc2c3c(c(=O)oc12)CCCC3 (stereo unspecified) | 1.58 µM (active)
26 | O[C@@H]1[C@@H](O)C=C2CCN3Cc4cc5c(cc4[C@H]1C23)OCO5 (stereo partly specified) | 1.58 µM (active)
27 | COc1ccc(-c2c(-c3cc(OC)cc(OC)c3)n(C)c3ccc(-c4ccc5[nH]ccc5c4)cc23)cc1 | 8.91 µM (active)
28 | O=C(NCc1ccccc1)c1c[nH]c2ccccc2c1=O | 14.1 µM (active)
29 | CC[C@H]1OC(=O)[C@H](C)[C@@H](O[C@H]2C[C@@](C)(OC)[C@@H](O)[C@H](C)O2)C(C)[C@@H](O[C@@H]2O[C@H](C)C[C@H](N(C)C)[C@@H]2O)[C@](C)(OC)C[C@@H](C)C(=O)[C@H](C)[C@@H](O)[C@]1(C)O (stereo partly specified) | inactive
30 | Cc1cc(NC(=O)CN2C(=O)NC(c3ccccc3)(c3ccc(C)c(C)c3)C2=O)no1 (stereo unspecified) | 14.1 µM (active)
31 | Cc1cccc(-n2ncc3c2CCCC3NC(=O)C2=CC(=O)CC(C)(C)O2)c1C (stereo unspecified) | 15.8 µM (active)
32 | COC(=O)[C@]1(CC(C)C)N[C@H](c2ccc(-c3ccc(F)cc3)c(OC)c2)[C@@H]2C(=O)N(C)C(=O)[C@@H]21 | 6.31 µM (active)
33 | O=C(Cc1cccc2ccccc12)Nc1ccccc1C(=O)O | inactive
34 | CCCCCCCNC(=O)C1(CC2CC(c3ccc(Cl)cc3)=NO2)CCN(C(=O)C2CCCC2)CC1 (stereo unspecified) | 14.1 µM (active)
35 | CC(c1ccco1)N(C(=O)c1cc(Cl)cc(Cl)c1)c1ccccn1 (stereo unspecified) | 11.2 µM (active)
36 | COc1ccc(CCNC(=O)c2cc3c(=O)n4cccc(C)c4nc3n(Cc3ccco3)c2=N)cc1OC | 12.6 µM (active)
37 | Nc1nc(CCl)nc(N(c2ccccc2)c2ccccc2)n1 | 8.91 µM (active)
38 | CCOC(=O)c1cc(-c2ccccc2)sc1NC(=O)C(C)OC(=O)c1cccnc1Cl (stereo unspecified) | 11.2 µM (active)
39 | O=[N+]([O-])c1cccc(/C=C/c2nc[nH]c2[N+](=O)[O-])c1 | 7.94 µM (active)
40 | COC(=O)c1ccccc1SC1CC(=O)N(c2ccccc2)C1=O (stereo unspecified) | inactive
41 | CC(=O)c1ccc(NC(=S)Nc2ccc3cn[nH]c3c2)cc1 | inactive
42 | Cc1ccccc1-n1nc2c(c1NC(=O)C1CCCC1)CS(=O)(=O)C2 | inactive
43 | CC(C)NC(=O)c1onc(CSc2cccc(F)c2)c1C(=O)O | inactive
44 | Cc1cccc(-n2c(C)cc(/C=N\NC(=O)c3cccs3)c2C)c1 | 11.2 µM (active)

Row | Structure (SMILES) | Potency
45 | COc1ccccc1-n1c(SCC(=O)Nc2cc(C)on2)nc2c([nH]c3ccccc32)c1=O | 8.91 µM (active)
46 | Cc1ccc(CN2CCCCC2C(=O)Nc2ccc(Oc3cccnc3)cc2)o1 (stereo unspecified) | 11.2 µM (active)
47 | Cc1ccc(NC(=O)/C(=C\c2ccc([N+](=O)[O-])cc2)NC(=O)c2ccccc2)cc1 | 10 µM (active)
48 | CC(=O)Nc1cccc(C(=O)/C=C/c2ccc(Br)cc2)c1 | 14.1 µM (active)
49 | Cc1onc(-c2c(Cl)cccc2Cl)c1C(=O)N=C(N)N1CC(C)OC(C)C1 (stereo unspecified) | 11.2 µM (active)
50 | COc1ccc2cc3cc(C(=O)Nc4ccc5c(c4)OCO5)oc3nc2c1 | 5.01 µM (active)
51 | Cc1cccc(Cn2nc(C(C)(C)C)cc2C(=O)Nc2ccc(F)cc2)c1 | 4.47 µM (active)
52 | CCOC(=O)C1=C(C)N=c2s/c(=C\c3ccc(OCC(=O)O)cc3)c(=O)n2C1c1ccc(OC(C)C)cc1 (stereo unspecified) | 5.01 µM (active)
53 | OC(c1ccccc1)(c1ccccc1)C1CCN(C(=S)NCCc2ccccc2)CC1 | 11.2 µM (active)
54 | Cc1ccc(-c2csc3ncn(CC#N)c(=O)c23)cc1C | inactive
55 | O=C(NCc1ccco1)c1cc2sccc2n1Cc1ccc(F)cc1 | 12.6 µM (active)
56 | COc1cc(/C=C2\COC/C(=C\c3cc(OC)c(OC)c(OC)c3)C2=O)cc(OC)c1OC | 2.82 µM (active)
57 | CCOc1ccc(-c2cc(C(=O)O)c3ccccc3n2)c(OCC)c1 | inactive
58 | CC[C@@H](C)C(NC(=O)OC(C)(C)C)c1cn([C@@H](Cc2ccc(O)cc2)C(=O)N2CCN(C(=O)OC(C)(C)C)CC2)nn1 (stereo partly specified) | 12.6 µM (active)
59 | COc1ccc(NC(=O)[C@H](Cc2c[nH]c3ccccc23)NC(=O)[C@@H]2Cc3ccccc3CN2)cc1 | 7.94 µM (active)
60 | CN(C)S(=O)(=O)c1cccc(NC(=S)N/N=C/c2cc(Br)ccc2O)c1 | 3.55 µM (active)
61 | COc1ccc(/C=N/NC(=O)c2cc(-c3ccccc3OC(C)C)nc3ccccc23)cc1CN1CCOCC1 | inactive
62 | CC(C)N=C(NS(=O)(=O)c1ccccc1)C(Cl)(Cl)Cl | 5.01 µM (active)
63 | Cc1cc(Cl)cc(C)c1OCCn1ccnc1 | 12.6 µM (active)
64 | C/C=C(\C)C(=O)NCCN1C2=NC[C@H](Cc3ccccc3)N2C[C@H]1Cc1ccc(O)cc1 | 11.2 µM (active)
65 | CC(=O)Nc1cccc(C(=O)/C=C/c2ccc(C)cc2)c1 | 15.8 µM (active)
66 | CC1CCN(c2ccc3nnc(CCC(=O)N4CCN(c5ccccc5F)CC4)n3n2)CC1 | 10 µM (active)

Row | Structure (SMILES) | Potency
67 | CCCCNC(=O)c1onc(CSc2ccc(Cl)cc2)c1C(=O)O | inactive
68 | CCOc1ccc(NC(=O)CC2C(=O)N(c3ccccc3)C(=O)N2CCOC)cc1 (stereo unspecified) | inactive
69 | O=C(/C=C/c1cccnc1)c1ccc(O)cc1 | 15.8 µM (active)
70 | COc1ccc(OC)c(-c2nc(C(=O)NC3CCN(Cc4ccccc4)CC3)cc3c2[nH]c2ccccc23)c1 | 4.47 µM (active)
71 | CC(C)N1CCC(N2CCN(Cc3ccc(-c4ccc(Cl)cc4)o3)CC2CCO)CC1 (stereo unspecified) | 6.31 µM (active)
72 | O=C(N1CCOCC1)N1c2ccccc2Sc2ccccc21 | inactive
73 | CCC(=O)NC(=S)Nc1ccc(NC(=O)c2ccc(C)c([N+](=O)[O-])c2)cc1 | 14.1 µM (active)
74 | CC1CCCN(Cc2c(O)ccc3c(=O)c(-c4nc5ccccc5s4)c(N)oc23)C1 (stereo unspecified) | 0.316 µM (active)
75 | CC(C)(C)OC(=O)NCCCCCNC(=O)c1[nH]cnc1C(=O)Nc1nccs1 | 10 µM (active)
76 | CCn1cc(C(=O)O)c(=O)c2cc(F)c(N/N=C/c3ccccc3)cc21 | 12.6 µM (active)
77 | CCN(CC)CCC[C@H](C)Nc1ccnc2cc(Cl)ccc12 | 0.501 µM (active)
78 | O=C(Nc1cccc(Br)c1)c1ccc2snnc2c1 | inactive
79 | O[C@@H](c1cc(C(F)(F)F)nc2c(C(F)(F)F)cccc12)[C@H]1CCCCN1 | 0.178 µM (active)
80 | CN1CCN(C(=O)c2cc(COc3c(F)cccc3F)on2)CC1c1ccccc1 (stereo unspecified) | inactive
81 | CCOc1cc(/C=C2\CN(CC)C/C(=C\c3ccc(O)c(OCC)c3)C2=O)ccc1O | 3.98 µM (active)
82 | CCC(C)NC(=O)c1cc(Cl)c(NC(=O)C2=C(C)OCCS2)cc1OC (stereo unspecified) | 11.2 µM (active)
83 | Cc1cc([N+](=O)[O-])ccc1NC(=O)CSc1nncn1-c1cccnc1 | inactive
84 | CC1=CC(C)(C)N2C(=O)C3(NCCc4c3[nH]c3ccccc43)c3cc(C)cc1c32 (stereo unspecified) | 14.1 µM (active)
85 | Cc1c(OC(C)C(=O)NCC2CCC(C(=O)O)CC2)ccc2c1oc(=O)c1ccccc12 (stereo unspecified) | 14.1 µM (active)
86 | O=C1c2ccccc2-n2c1nc1ccccc1c2=O | 0.708 µM (active)
